Tests used:
Settings in all cases: concentration: 1 μM, replicates: in singlicate; n = 1
[1] = system: TAOK2
[2] = system: TAOK3
[3] = system: TBK1
[4] = system: TEC
[5] = system: TESK1
[6] = system: TGFBR1
[7] = system: TGFBR2
[8] = system: TIE1
[9] = system: T1, TIE2
T1 construct: gene TEK

[10] = system: TLK1
[11] = system: TLK2
[12] = system: TNIK
[13] = system: TNK1
[14] = system: TNK2
[15] = system: TNNI3K
[16] = system: T2, TRKA
T2 construct: gene NTRK1

[17] = system: TRKB
[18] = system: T3, TRKC
T3 construct: gene NTRK3

[19] = system: TRPM6
[20] = system: TSSK1B
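Note: KINOMEscan kinase panel screen.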

Structure (SMILES) | %Inh [1] | %Inh [2] | %Inh [3] | %Inh [4] | %Inh [5] | %Inh [6] | %Inh [7] | %Inh [8] | %Inh [9] | %Inh [10] | %Inh [11] | %Inh [12] | %Inh [13] | %Inh [14] | %Inh [15] | %Inh [16] | %Inh [17] | %Inh [18] | %Inh [19] | %Inh [20]
Fc1ccc(-c2nn3c(OCC(F)(F)F)cccc3c2-c2ccncc2)cc1 [GW514784] | 0% | 0% | 0% | 0% | 13% | 39% | 55% | 0% | 0% | 0% | 0% | 29% | 0% | 18% | 0% | 15% | 37% | 25% | 0% | 0%
Cc1nnc(-c2ccc3occ(-c4ccc(C(C)O)cc4)c3c2)o1 (stereo not drawn) | 8% | 0% | 30% | 0% | 3% | 3% | 69% | 18% | 16% | 0% | 0% | 0% | 0% | 0% | 27% | 0% | 0% | 37% | 0% | 0%
O=c1cc(N2CCOCC2)nc2n(Cc3cccc(C(F)(F)F)c3)ccn12 [GSK2297543] | 0% | 0% | 24% | 0% | 18% | 0% | 0% | 0% | 0% | 12% | 3% | 0% | 0% | 11% | 6% | 20% | 0% | 0% | 0% | 16%
Fc1ccc(-c2ncn(CCCN3CCOCC3)c2-c2ccccn2)cc1 [SB-211742] | 5% | 0% | 21% | 0% | 0% | 52% | 6% | 0% | 27% | 0% | 0% | 0% | 24% | 0% | 0% | 0% | 0% | 0% | 0% | 0%
COc1cc2c(cc1OCCN1CCN(C)CC1)ncc1c3ccc(C#N)cc3[nH]c21 | 13% | 0% | 83% | 0% | 0% | 0% | 0% | 0% | 6% | 37% | 0% | 91% | 8% | 0% | 2% | 99.8% | 97.2% | 83% | 0% | 34%
CN(C1=C(c2ccccc2)C(=O)NC1=O)c1ccccc1 [SB-334860] | 0% | 0% | 29% | 7% | 67% | 26% | 0% | 0% | 5% | 20% | 6% | 4% | 7% | 18% | 20% | 18% | 0% | 0% | 31% | 11%
NS(=O)(=O)CCc1cccc(Nc2nccc(-c3c(-c4cccc(NC(=O)c5c(F)cccc5F)c4)nn4ccccc34)n2)c1 [GSK336735] | 32% | 88% | 15% | 95.6% | 50% | 3% | 20% | 96.8% | 91.1% | 8% | 2% | 85% | 100% | 89% | 48% | 0% | 19% | 11% | 56% | 28%
C[C@@H](Oc1cc(-n2cnc3ccc(NC(=O)NC(C)(C)C)cc32)sc1C(N)=O)c1ccccc1Cl [GSK346294] | 2% | 0% | 27% | 20% | 0% | 0% | 4% | 3% | 0% | 21% | 0% | 0% | 0% | 9% | 13% | 33% | 0% | 0% | 0% | 20%
COc1ccc(Nc2nccc(N3CCC(NC(=O)Nc4cccc(C(C)=O)c4)C3)n2)cc1 (stereo not drawn) [GSK1379731] | 0% | 0% | 0% | 0% | 30% | 0% | 0% | 0% | 0% | 0% | 0% | 0% | 0% | 0% | 48% | 50% | 44% | 78% | 2% | 0%
